Bioassay records deposited in PubChem BioAssay by Paczesny and Yang Labs, IUPUI and University of Michigan.
ST2 inh – blocks human ST2 binding to IL-33 | inhibition, % for hits at 17 µM | actives 2.3% (n = 78,000) | AID 1259354 | AlphaLISA ST2-Fc/biotin-IL-33 interaction, 1 h; in the data active = inhibition above about 30%
Target sequence (Q01638 whole entry, looked up): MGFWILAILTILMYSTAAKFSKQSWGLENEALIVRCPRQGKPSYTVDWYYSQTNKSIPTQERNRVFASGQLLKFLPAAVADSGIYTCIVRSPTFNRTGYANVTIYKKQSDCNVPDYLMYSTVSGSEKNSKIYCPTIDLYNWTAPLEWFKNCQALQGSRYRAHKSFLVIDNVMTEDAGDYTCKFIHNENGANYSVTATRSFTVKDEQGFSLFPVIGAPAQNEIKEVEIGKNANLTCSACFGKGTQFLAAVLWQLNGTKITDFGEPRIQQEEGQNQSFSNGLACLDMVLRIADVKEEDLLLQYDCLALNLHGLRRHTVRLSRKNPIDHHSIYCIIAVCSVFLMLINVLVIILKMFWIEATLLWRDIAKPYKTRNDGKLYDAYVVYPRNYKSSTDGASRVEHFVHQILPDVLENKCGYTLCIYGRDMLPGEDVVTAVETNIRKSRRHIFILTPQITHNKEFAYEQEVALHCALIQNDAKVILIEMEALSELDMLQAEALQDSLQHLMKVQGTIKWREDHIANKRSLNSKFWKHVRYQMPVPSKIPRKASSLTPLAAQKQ
Active calls of the source: *; i = inactive. The full list was thinned out, with hits kept by preference.

SMILES	ST2 inh
O=c1c2ccccc2nc(/C=C/c2ccc(F)cc2)n1-c1ccccc1	i
COc1cc(CN2CCN(c3ccccc3C)CC2)ccc1O	i
CSc1ccc(-c2ccc(=O)n3c2[C@@H]2C[C@@H](CN(C(=O)C4CCCCC4)C2)C3)cc1	i
Cc1cc(C=O)c(C)n1C1CCCCC1	30%*
O=C(c1cn(-c2ccccc2)nn1)N1C[C@@H]2C[C@H](C1)c1cccc(=O)n1C2	i
Cc1c(CCN)c2ccccc2n1-c1ccccc1	37%*
CC1CCN(C[C@H]2CN3CC[C@H]2C[C@@H]3CNC(=S)NCc2ccco2)CC1	i
COc1ccccc1N1CCN(Cc2ccc(F)cc2)CC1	i
COc1cc(CN2CCN(c3cccc(C)c3C)CC2)ccc1O	i
CN1C(=O)C(=Cc2cn(C)c3ccccc23)C(=O)N(C)C1=O	i
CN1C(=O)C2(CCN(Cc3nc(-c4ccco4)no3)CC2)c2ccccc21	i
COC(=O)c1cccc(NC(=S)NC[C@H]2C[C@@H]3CCN2C[C@@H]3c2cc(-c3ccc(OC)c(OC)c3)nn2C)c1	i
Cc1cccc(N2CCN(Cc3ccc([N+](=O)[O-])cc3)CC2)c1C	47%*
COc1ccccc1N1CCN(C[C@H]2CN3CC[C@H]2C[C@@H]3CNS(C)(=O)=O)CC1	i
O=c1c2ccccc2nc(Cc2ccccc2)n1-c1ccccc1	i
COc1ccc(-c2cc([C@H]3CN4CC[C@H]3C[C@@H]4CNC(=S)Nc3ccc(F)cc3)n(C)n2)cc1OC	i
O=C1C2C(C(=O)N1c1ccccc1F)C1(Cl)C(Cl)=C(Cl)C2(Cl)C1(Cl)Cl (stereo not given)	i
COc1ccc(/C=C/c2nc3ccccc3c(=O)n2-c2ccccc2[N+](=O)[O-])cc1	44%*
COc1ccc(S(=O)(=O)N2C[C@@H]3C[C@H](C2)c2ccc(NC(=O)CN(C)C)c(=O)n2C3)cc1	i
COc1cc(OC)c(CN2CCN(c3ccccc3)CC2)cc1Br	36%*
C#C[C@H]1CN2CC[C@H]1C[C@@H]2CNC(=S)Nc1cccc2ccccc12	i
C=C[C@H]1CN2CC[C@H]1C[C@@H]2CNC(=S)Nc1cccc2ccccc12	i
COc1cc2c(cc1O)C1(C)CCC(O)C(C)(C)C1CC2=O (stereo not given)	37%*
CCN1CCN(Cc2ccc(N(C)C)cc2)CC1	32%*
COc1ccc(OC)c(CN2CCN(C)CC2)c1	i
SMILES	ST2 inh
O=C(NC[C@H]1C[C@@H]2CCN1C[C@@H]2CN1CCc2ccccc2C1)c1ccc(C(F)(F)F)cc1	i
CC(=O)c1ccc(N2CCN(Cc3ccc(C)cc3)CC2)cc1	i
CCOP(=S)(OCC)N1CCOCCOCCOCCOCC1	i
Cc1ccnc(CC(C)N(C)Cc2ccc(-c3ccn[nH]3)o2)c1 (stereo not given)	i
CC[C@H]1CN2CC[C@H]1C[C@@H]2CNC(=S)Nc1ccc(F)cc1	i
COc1ccc(CN2CCN(c3ccc(OC)cc3)CC2)cc1	32%*
COc1ccc(S(=O)(=O)NC[C@H]2C[C@@H]3CCN2C[C@@H]3CN2CCSCC2)cc1	i
COc1cc(OC)c(CN2CCN(C)CC2)cc1Br	i
O[C@]12CCCC[C@@H]1[C@@H](c1ccccc1F)NCC2	i
COc1cc(C)c(CN2CCN(c3ccc(F)cc3)CC2)cc1C	i
COc1ccc(CCNC2CCC(C)C2)cc1 (stereo not given)	50%*
CCOc1ccc(CN2CCC3(CC2)C(=O)N(C)c2ccccc23)cc1CO	i
CN1CCN(C(=O)Cc2c(C(=O)O)[nH]c3ccccc23)CC1	i
Cc1c(C(=O)N2CCC3(CC2)OCCO3)oc2ccc(S(=O)(=O)N3CCC(C)CC3)cc12	i
CCN1CCN(Cc2ccc(OC)c(OC)c2)CC1	i
O=S(=O)(NC[C@H]1C[C@@H]2CCN1C[C@@H]2CN1CCN(c2ccccc2)CC1)c1ccccc1	i
COc1cc(Cl)cc(CN2CCN(CC3CC3)CC2)c1OC	i
Cc1ccnc(-n2c(C)nc3ccccc3c2=O)c1	i
CCN1CCN(Cc2ccc(Cl)cc2)CC1	i
CCN1C(=O)NC(=O)/C(=C\c2cn(CC(=O)N3CCCC3)c3ccccc23)C1=O	i
Cc1ccc(S(=O)(=O)NC[C@H]2C[C@@H]3CCN2C[C@@H]3CN2CCN(c3ccccc3)CC2)cc1	33%*
CN1[C@@H]2CC[C@H]1CC(OC(c1ccccc1)c1ccccc1N)C2 (stereo not given in full)	i
Cc1cccc(N2CCN(Cc3ccccc3)CC2)c1C	i
COCCNC(=O)[C@H]1CN2CCC1C[C@@H]2Cn1cc(C(C)(C)C)nn1 (stereo not given in full)	i
Cn1cc(C=C2C(=O)NC(=O)NC2=O)c2ccccc21	35%*
SMILES	ST2 inh
CCOC(=O)c1nc2ccccc2c(=O)n1-c1cc(Cl)c(OC)cc1OC	i
Cc1ncc2c(c1CNC(=O)c1cn[nH]n1)CCNC2	i
COc1ccc(CN2CCN(Cc3ccccc3Cl)CC2)cc1Br	i
COc1cc(/C=C/c2nc3ccccc3c(=O)n2-c2ccccc2OC)ccc1O	i
CCN1CCN(Cc2cc(C)ccc2C)CC1	i
Cc1ccc(-n2c(C)nc3ccc(I)cc3c2=O)c([N+](=O)[O-])c1	i
O=S(=O)(NC[C@H]1C[C@@H]2CCN1C[C@@H]2CN1CCN(c2ccc(F)cc2)CC1)c1ccccc1	i
CCOc1cc(CN2CCN(CC)CC2)ccc1O	i
COc1ccc(-n2c(/C=C\c3ccccc3F)nc3ccccc3c2=O)c(OC)c1	30%*
COc1ccccc1C(=O)c1nc2ccccc2n1C(C)C	i
CSc1ccc(-c2ccc3n(c2=O)C[C@H]2C[C@@H]3CN(S(=O)(=O)c3cccs3)C2)cc1	i
O=C(Nc1cccc(F)c1)Nc1ccc2n(c1=O)C[C@H]1C[C@@H]2CN(C2CCOCC2)C1	i
N#Cc1cccc(-c2ccc(=O)n3c2[C@@H]2C[C@@H](CN(C(=O)C4CCCCC4)C2)C3)c1	i
Cc1cccc(N2CCN(Cc3ccc(F)cc3)CC2)c1C	i
O=C(Nc1ccc2n(c1=O)C[C@@H]1CNC[C@H]2C1)c1cnccn1	i
COc1cccc(CN2CCN(c3ccccc3C)CC2)c1OC	i
COc1ccc(OC)c(CN2CCN(c3ccc(Cl)cc3)CC2)c1	34%*
O=c1c2ccccc2nc(/C=C/c2ccc(O)cc2)n1-c1cccc([N+](=O)[O-])c1	34%*
COc1ccccc1N1C(=O)C2[C@H](C1=O)[C@@]1(Cl)C(Cl)=C(Cl)[C@@]2(Cl)C1(Cl)Cl (stereo not given in full)	i
COc1ccc(CN2CCN(c3ccccc3Cl)CC2)c(OC)c1	i
Cc1cccc(N2CCN(Cc3ccc(N(C)C)cc3)CC2)c1C	54%*
S=C(NC[C@H]1C[C@@H]2CCN1C[C@@H]2CN1CCN(c2ccccc2)CC1)Nc1ccccc1	i
Fc1ccc(N2CCN(C[C@H]3CN4CC[C@H]3C[C@@H]4CNC(=S)NCCN3CCOCC3)CC2)cc1	i
CCOc1ccccc1N1CCN(Cc2ccc(OC)cc2)CC1	i
CN(CCc1ccccn1)C[C@H]1CN2CC[C@H]1C[C@@H]2CNC(=S)NCc1ccco1	i
CN1[C@H]2CC[C@@H]1CN(c1ccnc(N)n1)CC2	i
CCOC(=O)c1c(C)n(C2CCCCC2)c2ccc(O)cc12	i
COc1ccc(N2CCN(Cc3ccc(C)cc3)CC2)cc1	33%*
Cc1ccccc1N1CCN(Cc2ccccc2)CC1	i
CCOC(=O)c1c(C)n(C2CCCCC2)c2ccc(OC(C)=O)cc12	i
